This note sets out measurements from PubChem BioAssay (NCATS).

Catechol O-methyltransferase (Homo sapiens), sequence (P21964 whole entry, looked up): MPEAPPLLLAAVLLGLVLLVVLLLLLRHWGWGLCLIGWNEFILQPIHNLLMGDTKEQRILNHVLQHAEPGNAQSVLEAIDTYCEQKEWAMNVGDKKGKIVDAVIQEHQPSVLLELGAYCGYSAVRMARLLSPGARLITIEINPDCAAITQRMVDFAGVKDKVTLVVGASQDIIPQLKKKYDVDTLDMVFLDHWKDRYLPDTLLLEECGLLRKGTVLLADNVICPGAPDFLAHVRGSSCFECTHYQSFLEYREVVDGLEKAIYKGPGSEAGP

The assay addresses Catechol O-methyltransferase (Homo sapiens) (UniProt P21964). Nature of the assay: Confirmatory Screen for Target Class Profiling of Small Molecule Inhibitors of Methyltransferases (AID 1745852). Particulars: MTase-Glo luminescence, SAH detection, recombinant enzyme; measured here: COMT max response; stronger effect = lower value.
As to `c1ccc(-c2cc3c(cn2)NCCN(CC2CC2)C3)cc1`, the activity worked out at 8.66%.

Consider `Cc1c(O)cc(O)c2c(=O)c(O)c(-c3ccc(O)c(O)c3)oc12`, for which the activity was -46.7%.

In the case of `Nc1nc(NCc2ccc(Cl)cc2Cl)cc(C2CC(O)C2)n1` (configuration not stated), the activity is 1.79%. Under `O=C(O)c1ccc2c(c1)C1C=CCC1C(c1ccc(Cl)cc1)N2` (configuration not stated) stands -24.7%. Under `Cc1nc(NC(=O)C2CC(=O)N(c3n[nH]c4cc(Br)ccc34)C2)sc1C` (configuration not stated) stands 11.1%. Under `CCCC1c2cccn2CCN1C(=O)Nc1ccc(F)cc1F` (configuration not stated) stands -4.42%.

As to `COc1cccc(N2C(=O)c3cc4occc4n3CC2(C)C(=O)NC2CCCCCC2)c1` (configuration not stated), the activity was -4.86%. Under `COc1ccc(CCNC(=O)c2ccc(CN3C(=O)CCn4nccc43)cc2)cc1OC` stands -29.4%. Under `CCN(CC)CCCNC(=O)CCc1nnc2n(Cc3ccccc3)c(=O)c3ccccc3n12` stands 1.43%; under `O=C(c1ccc(C2CCCNC2)cc1)N1CCN(c2ccncc2)CC1` (configuration not stated), 3.41%; under `CC1CCCCN1CCNC(=O)CCc1nnc2n(Cc3ccc(F)cc3)c(=O)c3ccccc3n12` (configuration not stated), 4.47%. Regarding `O=C(NCCc1ccc(Cl)cc1)c1ccc2c(=O)[nH]c3c(C(=O)NC4CCCC4)sc(=S)n3c2c1`, the activity was -38.3%. Next, `CCOC(=O)c1cc2n(n1)CC(C)(C(=O)NCCC(C)C)N(c1ccccc1C)C2=O` (configuration not stated): 2.78%; `CCN(CCc1nc2ccc(C)cc2[nH]1)C(=O)c1ccccc1C1CCNC1` (configuration not stated): 6.01%. Regarding `CC1CCN(CCCNC(=O)CCc2nnc3n(Cc4ccccc4)c(=O)c4ccccc4n23)CC1`, the activity was 0.801%. Next, `COc1ccc(S(=O)(=O)N2CCC(n3c(=O)[nH]c4ccccc43)CC2)cc1`: -23.2%; `CCCN1CCn2c3c(c4cc(OC)ccc42)CCN=C31`: -5.03%.
